What all share (conditions): mRNA level, 48 h; actives raise or lower the signal
Read-out in assay [1]: Bcl-2 (BAX) gene, BAX (gene 581)
The experiment in a line: LTEA_HepaRG_BAX: Life Technologies and Expression Analysis (LTEA) Assay for Bcl-2 (BAX) gene using HepaRG (AID 2283470). An outline of the steps:
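Gene expression measured by Fluidigm qRT-PCR with three housekeeping genes for normalisation. HepaRG cells, plated 48 h beforehand, treated 48 h at up to 100 uM (8-point, half-log) in 0.5% DMSO. Bidirectional fitting versus DMSO.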

Read-out in assay [2]: adenosine kinase (ADK) gene, ADK (gene 132)
Nature of the assay: LTEA_HepaRG_ADK: Life Technologies and Expression Analysis (LTEA) Assay for adenosine kinase (ADK) gene using HepaRG (AID 2283471). In outline: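 Read-out is ADK transcript level measured by qRT-PCR and normalised to three housekeeping genes. Cells are human HepaRG, dosed for 48 h at up to 100 uM in 0.5% DMSO. Gain or loss of signal is fitted against DMSO controls.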

Read-out in assay [3]: Alpha-fetoprotein (AFP) gene, AFP (gene 174)
The experiment in a line: LTEA_HepaRG_AFP: Life Technologies and Expression Analysis (LTEA) Assay for Alpha-fetoprotein (AFP) gene using HepaRG (AID 2283472). An outline of the steps: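 AFP transcript measured by TaqMan qRT-PCR with three housekeeping genes for normalization, after 48 h chemical treatment of HepaRG cells (top 100 uM, half-log steps, 0.5% DMSO). Gain or loss fitted against vehicle.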

Read-out in another assay: BCL2L11 (gene 10018)
Nature of the assay: LTEA_HepaRG_BCL2L11: Life Technologies and Expression Analysis (LTEA) Assay for Bcl-2 (BCL2L11) gene using HepaRG (AID 2283473). An outline of the steps:
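Differentiated human HepaRG cells were exposed 48 h in serum-free induction medium to eight half-log concentrations up to 100 uM in 0.5% DMSO, in duplicate. BCL2L11 mRNA was quantified by TaqMan qRT-PCR, normalized to ACTB, GAPDH and POLR2A; induction or repression fitted versus DMSO.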

Read-out in assay [4]: Bcl-2 (BID) gene, BID (gene 637)
Nature of the assay: LTEA_HepaRG_BID: Life Technologies and Expression Analysis (LTEA) Assay for Bcl-2 (BID) gene using HepaRG (AID 2283476). In outline:
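Duplicate 48 h treatments of HepaRG cells in serum-free induction medium spanned 100 uM downward in half-log steps, 0.5% DMSO. Transcript change quantified by qRT-PCR against three housekeeping genes, fitted up or down versus DMSO.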

Read-out in assay [5]: Cytochrome P450 (CYP24A1), CYP24A1 (gene 1591)
The experiment in a line: LTEA_HepaRG_CYP24A1: Life Technologies and Expression Analysis (LTEA) Assay for Cytochrome P450 (CYP24A1) using HepaRG (AID 2283478). An outline of the steps: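 HepaRG cells plated 48 h, then exposed in duplicate in serum-free induction medium for 48 h to 8-point half-log series from 100 uM in 0.5% DMSO. CYP24A1 mRNA by Fluidigm qRT-PCR, normalized to ACTB, GAPDH, POLR2A; bidirectional fit versus DMSO.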

Read-out in assay [6]: cysteine-aspartic acid protease (CASP8), CASP8 (gene 841)
Nature of the assay: LTEA_HepaRG_CASP8: Life Technologies and Expression Analysis (LTEA) Assay for cysteine-aspartic acid protease (CASP8) using HepaRG (AID 2283480). An outline of the steps:
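qRT-PCR readout of CASP8 mRNA, normalized to three housekeeping genes, after 48 h chemical exposure of HepaRG cells; 8-point half-log series, top 100 uM, 0.5% DMSO vehicle. Bidirectional curve fitting against DMSO baseline.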

Read-out in assay [7]: Cytochrome P450 (CYP2B6), CYP2B6 (gene 1555)
The experiment in a line: LTEA_HepaRG_CYP2B6: Life Technologies and Expression Analysis (LTEA) Assay for Cytochrome P450 (CYP2B6) using HepaRG (AID 2283481). An outline of the steps: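 Differentiated human HepaRG cells in serum-free induction medium, dosed in duplicate for 48 h over 8 half-log concentrations topping at 100 uM (0.5% DMSO). CYP2B6 mRNA measured by TaqMan qRT-PCR, normalized to ACTB, GAPDH, POLR2A; bidirectional fit versus DMSO.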

Read-out in assay [8]: Cytochrome P450 2C19 (Homo sapiens) (UniProt P33261)
Nature of the assay: LTEA_HepaRG_CYP2C19: Life Technologies and Expression Analysis (LTEA) Assay for CYP2C19 using HepaRG (AID 2283482). In outline:
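Differentiated HepaRG cells in serum-free induction medium exposed 48 h in duplicate, 8 concentrations from 100 uM by half-log steps in 0.5% DMSO. CYP2C19 mRNA measured by TaqMan qRT-PCR, normalized to ACTB, GAPDH, POLR2A. Bidirectional fit versus DMSO.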

Read-out in another assay: CYP2C8 (gene 1558)
The experiment in a line: LTEA_HepaRG_CYP2C8: Life Technologies and Expression Analysis (LTEA) Assay for CYP2C8 using HepaRG (AID 2283483). An outline of the steps: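 HepaRG (human liver line), 48 h chemical exposure, 8-pt half-log series from 100 uM, 0.5% DMSO vehicle. Readout: CYP2C8 transcript by qRT-PCR, housekeeping-normalized. Bidirectional fit vs DMSO baseline.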

Read-out in a further assay: CYP2C9 (gene 1559)
The experiment in a line: LTEA_HepaRG_CYP2C9: Life Technologies and Expression Analysis (LTEA) Assay for CYP2C9 using HepaRG (AID 2283484). In outline:
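HepaRG, 48 h dosing, 8-pt half-log series, top 100 uM, 0.5% DMSO vehicle. Read-out: CYP2C9 transcript by TaqMan qRT-PCR, housekeeping-normalized (ACTB/GAPDH/POLR2A). Gain or loss fitted vs DMSO baseline.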

Read-out in another assay: CYP2E1 (gene 1571)
The experiment in a line: LTEA_HepaRG_CYP2E1: Life Technologies and Expression Analysis (LTEA) Assay for CYP2E1 using HepaRG (AID 2283485). In outline: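 CYP2E1 transcript measured by Fluidigm qRT-PCR against three housekeeping genes in human HepaRG cells treated 48 h (top 100 uM, half-log steps, 0.5% DMSO vehicle). Gain or loss fitted relative to DMSO baseline.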

Read-out in the next assay: CYP4A11 (gene 1579)
Nature of the assay: LTEA_HepaRG_CYP4A11: Life Technologies and Expression Analysis (LTEA) Assay for CYP4A11 using HepaRG (AID 2283486). An outline of the steps:
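Differentiated HepaRG cells, 48 h after plating, exposed in duplicate for 48 h to 8 half-log concentrations up to 100 uM in 0.5% DMSO in serum-free induction medium. CYP4A11 mRNA measured by TaqMan qRT-PCR, normalized to ACTB, GAPDH and POLR2A.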

Read-out in assay [9]: Cytochrome P450 3A4 (Homo sapiens) (UniProt P08684)
The experiment in a line: LTEA_HepaRG_CYP3A4: Life Technologies and Expression Analysis (LTEA) Assay for CYP3A4 using HepaRG (AID 2283487). In outline: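 HepaRG, 48 h exposure, 8-pt CRC from 100 uM (half-log), 0.5% DMSO, duplicates; serum-free induction medium. Readout: CYP3A4 mRNA, qRT-PCR, ACTB/GAPDH/POLR2A normalization. Bidirectional fit vs DMSO.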

Read-out in assay [10]: DNA damage-inducible transcript 3 (DDIT3), DDIT3 (gene 1649)
Nature of the assay: LTEA_HepaRG_DDIT3: Life Technologies and Expression Analysis (LTEA) Assay for DNA damage-inducible transcript 3 (DDIT3) using HepaRG (AID 2283488). In outline:
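DDIT3 transcript was quantified by qRT-PCR with ACTB/GAPDH/POLR2A normalization after 48 h chemical treatment of differentiated HepaRG cells in 0.5% DMSO. Dosing was eight-point, half-log, top 100 uM, duplicate wells. Curves fitted bidirectionally versus DMSO.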

Read-out in assay [11]: Pro-epidermal growth factor (Homo sapiens) (UniProt P01133)
The experiment in a line: LTEA_HepaRG_EGF: Life Technologies and Expression Analysis (LTEA) Assay for Epidermal growth factor (EGF) using HepaRG (AID 2283489). An outline of the steps: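 HepaRG cells (~100,000/well, 48 h pre-culture) exposed in duplicate for 48 h in serum-free induction medium to 8 half-log concentrations up to 100 uM in 0.5% DMSO. EGF mRNA by qRT-PCR, normalized to ACTB/GAPDH/POLR2A; bidirectional fit versus DMSO.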

Active and inactive are the calls of the source. Rule for the calls: active = hit-call score of the fitted dose curve at least 0.9, where 1 is the maximum; inactive = score below 0.9.

One may read the AC50 as the concentration giving half of the maximal activity seen.

Sequence of Cytochrome P450 2C19 (Homo sapiens) (P33261 whole entry, looked up): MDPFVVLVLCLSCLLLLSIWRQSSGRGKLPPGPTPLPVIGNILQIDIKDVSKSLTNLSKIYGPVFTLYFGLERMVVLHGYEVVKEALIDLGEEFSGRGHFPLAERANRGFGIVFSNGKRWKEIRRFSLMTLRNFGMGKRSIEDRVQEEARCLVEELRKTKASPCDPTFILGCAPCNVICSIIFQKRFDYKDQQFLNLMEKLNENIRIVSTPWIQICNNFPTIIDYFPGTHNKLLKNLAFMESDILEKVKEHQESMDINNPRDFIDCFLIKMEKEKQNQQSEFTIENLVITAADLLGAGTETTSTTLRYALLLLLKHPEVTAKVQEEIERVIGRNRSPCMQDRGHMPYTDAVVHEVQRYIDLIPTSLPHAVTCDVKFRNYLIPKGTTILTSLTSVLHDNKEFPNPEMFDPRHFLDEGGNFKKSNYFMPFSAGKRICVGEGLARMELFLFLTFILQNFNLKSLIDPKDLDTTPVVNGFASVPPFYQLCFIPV
Sequence of Cytochrome P450 3A4 (Homo sapiens) (P08684 whole entry, looked up): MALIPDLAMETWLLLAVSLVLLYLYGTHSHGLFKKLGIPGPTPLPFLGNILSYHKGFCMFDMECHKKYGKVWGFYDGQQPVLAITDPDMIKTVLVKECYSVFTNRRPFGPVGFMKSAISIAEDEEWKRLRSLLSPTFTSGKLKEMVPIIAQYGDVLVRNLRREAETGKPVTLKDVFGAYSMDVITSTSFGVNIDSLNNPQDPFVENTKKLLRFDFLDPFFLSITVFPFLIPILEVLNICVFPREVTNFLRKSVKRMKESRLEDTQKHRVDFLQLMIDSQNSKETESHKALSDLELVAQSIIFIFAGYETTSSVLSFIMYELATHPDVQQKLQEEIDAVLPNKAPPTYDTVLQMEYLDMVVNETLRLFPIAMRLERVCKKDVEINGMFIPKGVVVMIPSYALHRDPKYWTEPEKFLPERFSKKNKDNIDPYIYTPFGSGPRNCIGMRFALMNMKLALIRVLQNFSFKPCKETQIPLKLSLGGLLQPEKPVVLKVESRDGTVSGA

With `CCC(C)(C)C(=O)OC1=C(c2ccc(Cl)cc2Cl)C(=O)OC12CCCCC2`, the call (in assay [1]; in [2]; in [3]; with BCL2L11 (gene 10018); in [4]; in assay [5]) was inactive. For the same compound, the outcome (in assay [6]; in assay [7]; in assay [8]; with CYP2C8 (gene 1558); in the assay with CYP2C9 (gene 1559); with CYP4A11 (gene 1579)) was inactive. The compound was called inactive in assay [10] and in assay [11]. The AC50 was 23.1 µM (active) with CYP2E1 (gene 1571) and 25 µM (active) in [9].

For `O=[N+]([O-])c1c(Cl)c(Cl)c(Cl)c(Cl)c1Cl`, the call (in assay [2]; in [3]; with BCL2L11 (gene 10018); in assay [4]; in [5]; in assay [6]) was inactive. Moreover, the compound was classed as inactive (in assay [8]; in the assay with CYP2C8 (gene 1558); in the assay with CYP2C9 (gene 1559); in assay [9]; in assay [10]; in [11]). In addition, the AC50 in [7] is 5.88 µM (active); with CYP2E1 (gene 1571) it was 34.3 µM (active).

For `COP(=S)(OC)Oc1ccc(SC)c(C)c1`, the result (in [2]; in the assay with BCL2L11 (gene 10018); in assay [4]; in [5]; in assay [6]; with CYP2C8 (gene 1558)) was inactive. Besides, the call (with CYP2C9 (gene 1559); with CYP4A11 (gene 1579); in assay [10]; in assay [11]) was inactive. Also, the AC50 is 10.3 µM (active) in assay [3], 7.23 µM (active) in assay [7], 50 µM (active) in assay [8] and 18.9 µM (active) with CYP2E1 (gene 1571).

Consider `CCCN(CCOc1c(Cl)cc(Cl)cc1Cl)C(=O)n1ccnc1`, for which the compound was called inactive in [2], in assay [4], in [5] and in assay [6]. In addition, the AC50 in assay [3] is 22.5 µM (active); in the assay with BCL2L11 (gene 10018), 12.7 µM (active); in [7], 31 µM (active); in assay [8] it was 36.8 µM (active); with CYP2C8 (gene 1558), 28.4 µM (active); with CYP2C9 (gene 1559), 31.9 µM (active). The AC50 in the assay with CYP2E1 (gene 1571) was 14.6 µM (active); with CYP4A11 (gene 1579), 18.2 µM (active); in assay [9], 36.2 µM (active); in assay [10], 24 µM (active); in [11] it was 12.1 µM (active).

On to `CC[C@H](C)[C@H]1O[C@]2(C=C[C@@H]1C)C[C@@H]1C[C@@H](C/C=C(\C)[C@@H](O[C@H]3C[C@H](OC)[C@@H](O[C@H]4C[C@H](OC)[C@@H](O)[C@H](C)O4)[C@H](C)O3)[C@@H](C)/C=C/C=C3\CO[C@@H]4[C@H](O)C(C)=C[C@@H](C(=O)O1)[C@]34O)O2` (tested in a mixture with another compound), for which the compound was called inactive in [2], in assay [3], in assay [4], in assay [5] and in assay [6]. Further, the AC50 is 10.7 µM (active) in the assay with BCL2L11 (gene 10018); 11 µM (active) in [7]; 11.6 µM (active) in [8]; 14.1 µM (active) in the assay with CYP2C8 (gene 1558); 7.85 µM (active) in the assay with CYP2C9 (gene 1559); 8.08 µM (active) in the assay with CYP2E1 (gene 1571). Besides, the AC50 was 7.39 µM (active) with CYP4A11 (gene 1579), 10 µM (active) in assay [9], 10.1 µM (active) in assay [10] and 48.4 µM (active) in [11].

Take `Clc1ccccc1-c1nnc(-c2ccccc2Cl)nn1`: the call (in assay [2]; in [3]; in the assay with BCL2L11 (gene 10018); in assay [4]; in assay [5]; in assay [6]) was inactive. For the same compound, the compound was classed as inactive (in the assay with CYP2C8 (gene 1558); with CYP2C9 (gene 1559); in the assay with CYP4A11 (gene 1579); in assay [10]; in assay [11]). The AC50 in assay [7] was 7.28 µM (active); in assay [8] it was 15.3 µM (active); with CYP2E1 (gene 1571), 20.7 µM (active); in assay [9], 9.38 µM (active).
